Bioassay records as filed in PubChem.
HP1b binding inh: HP1-beta chromodomain-methylated histone interaction inhibition. P83916. AlphaScreen HP1-beta / biotin-H3K9me3 peptide binding. Potency, µM (top dose mostly 114 µM), usual class: inhibitors. 390,000 tested, 0.56% active. AID 540317; note: nearly all actives have a fitted effect of over 70% in size
Target sequence (P83916 whole entry, looked up): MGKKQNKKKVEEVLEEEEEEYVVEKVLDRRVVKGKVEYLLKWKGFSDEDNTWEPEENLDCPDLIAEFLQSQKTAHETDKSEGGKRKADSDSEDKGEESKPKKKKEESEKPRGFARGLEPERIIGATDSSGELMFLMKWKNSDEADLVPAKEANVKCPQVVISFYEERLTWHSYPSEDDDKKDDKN
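HP1-beta protein (50 nM final) preincubated 30 min at room temperature with biotinylated H3(1-18)K9me3 peptide (50 nM) in PBS pH 7.4, 0.01% Tween-20, then compound added for 30 min. AlphaScreen streptavidin donor/nickel chelate acceptor beads (10 ug/mL final), 30 min dark, luminescence read.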
L3MBTL1 block: blocks human L3MBTL1 | Q9Y468 | AlphaScreen L3MBTL1–H3K9me1 peptide binding | Potency, µM (top dose mostly 57.1 µM), hits mostly inhibitors | 230,000 tested, 0.66% active; note: nearly all actives have a fitted effect of over 60% in size
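First, the protein-peptide complex forms for 30 min at room temperature (L3MBTL1 50 nM, biotinylated H3K9me1 peptide 75 nM). Next, compounds are pin-transferred and incubated 30 min. Finally, AlphaScreen beads are added and read after 30 min.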
Sfp PPTase inh: Sfp phosphopantetheinyl transferase inhibition. 310,000 tested, 3.5% active. Biochemical Sfp PPTase activity, qHTS. Potency, µM, hits mostly inhibitors. AID 1490;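 note: the enzyme is Sfp with the accession as filed and its product quenches rhodamine fluorescence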
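Buffer: 50 mM Hepes-Na pH 7.6, 10 mM MgCl2, 0.01% Nonidet P-40, 0.01% BSA. Enzyme 15 nM, pre-exposed to compound 15 min; substrates then added and fluorescence change tracked over 30 min.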
BAZ2B block: blocks human BAZ2B | Q9UIF8 | AlphaScreen BAZ2B-H3K14Ac peptide displacement | Potency, µM (titrated, usually from 114 µM), hits mostly inhibitors | 360,000 tested, 4.4% active; note: nearly all actives have a fitted effect of over 60% in size
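BAZ2B (50 nM) with biotin-H3(5-23)K14Ac peptide (50 nM) in PBS pH 7.4, 0.01% Tween-20, preformed 30 min, then compound 30 min at room temperature; top concentration 110uM. AlphaScreen streptavidin donor/nickel chelate acceptor beads (10 ug/mL final), 20 min dark, signal read.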
JMJD2A Tudor: blocks the human JMJD2A Tudor domain | AlphaScreen JMJD2A-Tudor / H3K4me3 peptide binding | Potency, µM (series often up to 114 µM), hits mostly inhibitors | 390,000 tested, 4.4% active | AID 504339; note: nearly all actives have a fitted effect of over 50% in size
G9a inh: G9a (human) methyltransferase inhibition; Q96KQ7; G9a H3K9 monomethylation, AlphaScreen, 2 h; Potency, µM (highest dose often 102 µM), most hits filed as inhibitors; 350,000 tested, 8.8% active; note: nearly all actives have a fitted effect of over 75% in size
Target sequence (Q96KQ7 913-1193 limits assumed): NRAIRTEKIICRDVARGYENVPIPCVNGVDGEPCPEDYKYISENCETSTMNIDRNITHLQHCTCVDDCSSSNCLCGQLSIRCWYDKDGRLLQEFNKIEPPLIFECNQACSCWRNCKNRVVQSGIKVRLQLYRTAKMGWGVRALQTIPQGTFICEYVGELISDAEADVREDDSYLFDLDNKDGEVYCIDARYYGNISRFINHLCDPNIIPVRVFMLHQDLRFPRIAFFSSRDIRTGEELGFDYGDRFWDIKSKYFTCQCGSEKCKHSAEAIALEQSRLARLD
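Chemiluminescent proximity detection of H3K9 monomethylation, read after 10 min bead incubation in the dark. Reaction: 20 nM G9a, 500 nM biotin-H3K9 peptide, 20 uM SAM cofactor, 2 h, room temperature, following 15 min enzyme-compound preincubation.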
Hits are given with their value; - = inactive; ? = inconclusive; . = no result shown; ! = a repeat was not active; [ ] = dose if it differs, or a comment. Rows were chosen to be rich in hits. Some 12% of all compounds tested hit in one or more screens of this group. Calls come from the whole dose curve; as a rule, active = well fitted curve in the direction sought with a large enough effect; inconclusive = small, poorly fitted or top-dose-only effect, or another doubt; inactive = no such curve, though single readings can be large; an effect the other way counts as inactive or inconclusive.

SMILES | HP1b binding inh | L3MBTL1 block | Sfp PPTase inh | BAZ2B block | JMJD2A Tudor | G9a inh
CCOC(=O)c1[nH]n(-c2ccc(Cl)cc2)c(=O)c1C | ? | - | - | ? | 71µM | ?
O=C(O)CCNC(=O)/C(=C\c1ccco1)NC(=O)c1ccco1 | - | ? | 79µM | - | - | 22µM
CCn1c(SCC(N)=O)nc2sc3c(c2c1=O)CCCC3 | - | . | - | - | - | 45µM
NNC(=S)Nc1cccc(-c2n[nH]c(=S)o2)c1 | - | . | 79.4µM | - | ? | 3.16µM
CCOc1cc(-c2n[nH]c(=S)n2Cc2ccccc2)ccc1OC(F)F | - | - | . | - | - | ?
O=C1c2cc(O)cc(O)c2OC[C@@H]1c1ccc(O)c(O)c1 | . | . | - | . | . | .
COc1ccc(-c2n[nH]c(=S)n2-c2ccc(Br)cc2)cc1OC | - | - | - | - | 50µM | 1.6µM
COc1ccc(CNC(=O)CN2C(=O)COc3ccc(S(=O)(=O)N4CCOCC4)cc32)cc1 | - | . | - | - | - | -
COc1ccc(CCNC(=S)NC(=O)c2ccc(Br)cc2)cc1OC | - | - | - | 32µM | - | -
Cc1cc(S(=O)(=O)NCc2ccccc2)ccc1OCC(=O)NCc1ccccn1 | - | . | - | - | - | -
Oc1ccc2ccccc2c1/C=N/n1cnnc1 | - | - | - | - | - | 32µM
COc1ccccc1-n1ccnc(SCC(=O)NCCc2ccccc2)c1=O | - | - | . | - | - | -[2.33 µM]
CCOCCCNC(=S)NCCNc1nc2c(C)cccc2cc1C#N | - | - | 50µM | - | ? | -
Cc1cccc(Nc2nnc(SCC(=O)NC3CCCc4ccccc43)s2)c1 (stereo unspecified) | - | - | - | - | - | ?
CCOC(=O)c1c(NC(=O)c2ccccc2C)sc2c1CCCC2 | - | . | . | - | - | 7.94µM
CN(C)c1ccc(NC(=O)C[n+]2ccccc2)cc1 | - | . | - | - | ? | 50µM
Cc1c(C(=O)N(C)C)sc2c1c(=O)n(-c1ccc(Cl)cc1)c(=O)n2Cc1ccccc1F | - | . | . | - | - | -
COc1ccc(Nc2nc(N3CCCC3)nc(N3CCCC3)n2)c(OC)c1 | - | . | ? | - | - | -[12.7 µM]
CCOc1ccc(OCC)c(NC(=O)C(NS(=O)(=O)c2ccc(Br)s2)c2ccccc2)c1 (stereo unspecified) | - | . | . | - | - | -
CCN1CCN(c2nc3sc4c(c3c(=O)n2-c2ccc(OC)cc2)CCCCC4)CC1 | - | - | - | ? | ? | ?
COc1ccc(C(=O)NC(=S)N(C)C2CCCCC2)cc1 | - | . | - | - | - | 79µM
CN(c1ccc(C(=O)NCCSCc2ccco2)cc1)S(C)(=O)=O | - | -[11.4 µM] | 35µM | - | - | -
CCN(C(=O)COC(=O)/C=C/c1ccc2c(c1)OCO2)c1c(N)n(Cc2ccccc2)c(=O)[nH]c1=O | - | . | . | . | - | .
O=C(CC1C(=O)Nc2ccccc2N1CC(=O)N1CCCC1)Nc1ccc(Br)cc1 (stereo unspecified) | - | - | . | - | - | 0.282µM
CCOC(=O)N1C(C)CN(/[N+]([O-])=N/Oc2ccc([N+](=O)[O-])cc2[N+](=O)[O-])CC1C (stereo unspecified) | - | . | - | . | - | .
SMILES | HP1b binding inh | L3MBTL1 block | Sfp PPTase inh | BAZ2B block | JMJD2A Tudor | G9a inh
CC(C)c1ccc(C(O)P(=O)(OC2CCCCC2)OC2CCCCC2)cc1 (stereo unspecified) | - | - | - | - | - | -
CN1OC[C@@H]2CN[C@H](c3cccc(-c4ccccc4)c3)C[C@@H]21 | - | . | . | . | - | .
N#Cc1ccc(NC(=O)c2cc(-c3cccc(Cl)c3)on2)cc1 | - | . | . | - | - | -
CC1CCN(S(=O)(=O)c2ccc3c(c2)c(=O)c(C(=O)NCc2ccco2)cn3C)CC1 | - | - | - | - | - | 79µM
Clc1cnc(N/N=C/c2ccco2)c(Cl)c1 | - | - | 79µM | - | - | -
O=C1CN(C(=O)COC(=O)/C=C/c2ccc(S(=O)(=O)N3CCOCC3)cc2)c2ccccc2N1 | - | - | - | - | - | -
COc1ccc(/C=N/Nc2cc(C)nc3c(C)cccc23)cc1 | - | - | ? | ? | ? | -
COc1cccc(CNC(=O)c2c(C)nn(-c3cccc(C)c3)c2-n2cccc2)c1 | - | . | . | - | - | -
COCCn1c(=S)[nH]c2cc(C(=O)NCCCN3CCOCC3)ccc2c1=O | - | - | 79µM | ? | 25µM | .
O=C(Nc1ccc(C(F)(F)F)cc1)N1CCN(c2ccnc3cc(Cl)ccc23)CC1 | - | . | - | - | - | -
CC(CCc1ccccc1)NC(=O)C(=O)c1c[nH]c2ccccc12 (stereo unspecified) | - | . | - | - | - | -
N#Cc1nc(-c2ccc(Cl)cc2)oc1NCc1ccco1 | - | . | - | - | -[11.4 µM] | -[12.7 µM]
Cc1cccc(Nc2nc(N)c([N+](=O)[O-])c(N3CCCC(C)C3)n2)c1 (stereo unspecified) | - | 32µM | - | 40µM | 40µM | 40µM
COc1ccc(N2CCN(CCNC(=O)CCS(=O)(=O)c3cccc4nsnc34)CC2)cc1 | . | - | - | ? | . | 45µM
CCCCn1c(N2CCC(Cc3ccccc3)CC2)nc2c1c(=O)[nH]c(=O)n2C | ? | - | ? | ? | 50.1µM | ?
CCOc1ccc(C2C(C(=O)c3ccc(C)o3)=C(O)C(=O)N2c2nc(C)c(C(=O)OC)s2)cc1 (stereo unspecified) | - | . | 50µM | - | ? | 10µM
O=[N+]([O-])c1ccc(-c2cn(-c3ccccc3)c(=S)[nH]2)cc1 | - | - | - | - | - | ?
COC(=O)[C@@]1(Cc2ccc(OC)cc2)[C@H]2c3cc(C(=O)N4CCCC4)n(Cc4ccc(OC)c(OC)c4)c3C[C@H]2CN1C(=O)c1ccccc1 | . | - | - | ? | . | 45µM
CCOCCCn1cc(C(=O)c2cc(Br)ccc2O)cc(C#N)c1=O | - | . | - | 56µM | - | -
S=c1[nH]nc(CSCCOc2ccc(Cl)cc2Cl)o1 | - | - | - | - | - | 20µM
CN(C)c1cc[n+](CC(=O)Nc2ccc(OC(F)F)cc2)cc1 | - | - | - | 50µM | ? | .
COc1cccc(OC)c1C(=O)Nc1ccc(C(=O)c2ccncc2)cc1 | - | - | . | - | - | -[0.501 µM]
Cc1cccc(OCC(=O)NN2C(=O)C3C4C=CC(O4)C3C2=O)c1 (stereo unspecified) | - | - | 40µM | - | - | 8.9µM
O=c1cc(-c2ccc(O)cc2)oc2c([C@@H]3O[C@H](CO)[C@@H](O)[C@H](O)[C@H]3O)c(O)c([C@@H]3O[C@H](CO)[C@@H](O)[C@H](O)[C@H]3O)c(O)c12 | - | - | - | - | - | ?
CC1CCN(CCCOc2ccc(Cl)cc2Br)CC1 | ? | - | - | ? | 20µM | 20µM
O=c1[nH]c(SCc2ccccc2)nc2c1sc1ccccc12 | - | - | - | - | - | 50µM
Cc1cccc2sc(NC(=O)CSCc3ccccc3)nc12 | - | . | - | - | - | -[12.7 µM]
COc1ccc(/C=C2/SC(=S)N(CCCC(=O)N3CCN(C)CC3)C2=O)cc1 | ? | . | - | 31.6µM | ? | ?
